In the library only some 19% were active in any assay of this set; here they are far more common.
TDP1 cell noCPT: qHTS for Inhibitors of human tyrosyl-DNA phosphodiesterase 1 (TDP1): qHTS in cells in absence of CPT | Potency, µM (series often up to 46.2 µM), for inactives: at the top dose activity change, negative = growth inhibition, most hits filed as inhibitors | DT40 Tdp1-/- hTDP1 cells, no CPT, ATP luminescence, 48 h | 420,000 tested, 15% active | AID 686978, 2013; note: potency is the fitted concentration of half-maximal effect; nearly all actives have a fitted effect of over 55% in size
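Camptothecin absent (DMSO only). Human TDP1-complemented DT40 knockout cells, 400 cells/well, 37 °C for minimum 48 hr; ATP measured via CellTiter-Glo, 30 min dark incubation, luminescence.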
HT1080NT lethal: qHTS for induction of synthetic lethality in tumor cells producing 2HG: qHTS for the HT-1080-NT fibrosarcoma cell line. 360,000 tested, 1.6% active. HT-1080-NT fibrosarcoma viability, CellTiter-Glo ATP luminescence, 48 h. Potency, µM (highest dose often 46.1 µM), for inactives: at the highest dose activity, negative = less viability, usual class: cytotoxic;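 note: NT is the 2HG producing partner of a matched IDH1 knockdown line; potency is the fitted concentration of half-maximal effect; 0% = DMSO-treated cells and -100% = media-only wells without cells; nearly all actives have a fitted effect of over 55% in size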
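HT-1080-NT fibrosarcoma cells (2HG-overproducing), 750 cells/well in RPMI with 5% FBS, dosed after 2 h and incubated 48 h at 37C. CellTiter-Glo luminescence normalized to DMSO and no-cell wells; concentration-response curves fitted and classed.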
IL-1B inflam inh: qHTS for Inhibitors of Inflammasome Signaling: IL-1-beta AlphaLISA Primary Screen; THP-1 LPS/ATP IL-1B secretion, AlphaLISA, 16 h; hits give low values; activity change, % at 57.5 µM; 360,000 tested, 4.7% active; AID 743279, 2014; in the data active = activity change below about -50%; inconclusive = mostly about -30% to -49%
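THP-1 cells pretreated 1 hr with compounds (up to 57.5 uM final), then stimulated with LPS (250 ng/mL final) plus ATP (1.25 mM final); secreted IL-1B measured by AlphaLISA after 16 hr, decreased signal indicating inhibition.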
TDP1 cell CPT: qHTS for Inhibitors of human tyrosyl-DNA phosphodiesterase 1 (TDP1): qHTS in cells in presence of CPT | 420,000 tested, 12% active | AID 686979, 2013 | Potency, µM (titrated, usually from 46.2 µM), for inactives: at the highest dose activity change, negative = growth inhibition, usual class: inhibitors | chicken DT40 Tdp1-/-;hTDP1 cells + 20 nM CPT, ATP luminescence, 48 h; note: potency is the fitted concentration of half-maximal effect; nearly all actives have a fitted effect of over 55% in size
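Chicken DT40 Tdp1-/- cells stably complemented with human TDP1 were seeded at 400 cells/well in medium containing 20 nM camptothecin, exposed to pin-transferred compounds, and grown at 37 °C for at least 48 hr. Viability was read as ATP luminescence.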
HT1080 IDH1KD tx: qHTS for induction of synthetic lethality in tumor cells producing 2HG: qHTS for the HT-1080-IDH1KD cell line. HT-1080 IDH1 knockdown viability, ATP luminescence, 48 h. Potency, µM (doses to about 46.1 µM), inactives show at the top dose activity, negative = toxicity, most hits filed as cytotoxic. 360,000 tested, 2% active. AID 686971, 2013;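 note: potency is the fitted concentration of half-maximal effect; 0% = DMSO wells and -100% = cell-free medium wells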
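Viability of IDH1-knockdown HT-1080 fibrosarcoma cells was assessed by CellTiter-Glo after 48 h at 37 °C with titrated compound; concentration-effect curves were classified by fit quality and response size.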
uPA surface inh: qHTS for Inhibitors of Cell Surface uPA Generation | cell surface uPA generation assay, qHTS | Potency, µM (titrated, usually from 38.3 µM), without a hit: at the top dose activity change, negative = inhibition, usual class: inhibitors | 330,000 tested, 0.31% active; active = well fitted inhibition curve with a large enough effect; inconclusive = small, poorly fitted or top-dose-only effect; inactive = no such curve, though single readings can be large or run the other way; tested in mouse RAW 264.7 cells; note: potency is the fitted concentration of half-maximal effect; nearly all actives have a fitted effect of over 55% in size
Active calls of the source: *; ! = repeats disagree. Unless noted, calls come from the whole dose curve; as a rule, active = well fitted curve in the direction sought with a large enough effect; inconclusive = small, poorly fitted or top-dose-only effect, or another doubt; inactive = no such curve, though single readings can be large; an effect the other way counts as inactive or inconclusive. Unless noted, % is set by controls: 0 for no effect and ±100 for the full control effect.

Results for COCc1ccc(-c2c(-c3ccsc3)oc(=O)c3cc(OC)c(OC)cc23)cc1 ?
TDP1 cell noCPT: 21µM*; HT1080NT lethal: -2%; IL-1B inflam inh: 8; TDP1 cell CPT: inconclusive; HT1080 IDH1KD tx: -1%; uPA surface inh: 3%

What do the screens show for `Clc1ccc(C(c2nnnn2C2CCCC2)N2CCSCC2)cc1` (configuration not stated)?
TDP1 cell noCPT: -17%; HT1080NT lethal: -10%; IL-1B inflam inh: -62*; TDP1 cell CPT: -1%; HT1080 IDH1KD tx: -24%; uPA surface inh: -1%

Results for CCCn1c(/C=C/c2cc[n+](C)cc2)nc2ccccc21 ?
TDP1 cell noCPT: -2%; HT1080NT lethal: 14%; IL-1B inflam inh: -8; TDP1 cell CPT: 3%; HT1080 IDH1KD tx: 17%; uPA surface inh: 2%

Results for CCC(Sc1nc2sc(C(=O)OC)c(C)c2c(=O)n1N)C(=O)N(CC)CC (configuration not stated) ?
TDP1 cell noCPT: 13µM*; HT1080NT lethal: 4%; IL-1B inflam inh: 9; TDP1 cell CPT: inconclusive; HT1080 IDH1KD tx: 6%

What do the screens show for `Cc1cc(C)cc(NC(=O)C(=O)NCC(c2cccnc2)N2CCN(c3ccccc3)CC2)c1` (configuration not stated)?
TDP1 cell noCPT: 16µM*; TDP1 cell CPT: 21µM*

Results for O=C1CCCCCC[C@@H](O)[C@H](O)C[C@H](c2ccccc2)O1 ?
TDP1 cell noCPT: -28%; HT1080NT lethal: -7%; IL-1B inflam inh: 16; TDP1 cell CPT: -11%; HT1080 IDH1KD tx: -2%

Results for C/C(=N\N=C(N)N)c1ccc(Cl)cc1Cl ?
TDP1 cell noCPT: 16µM*; HT1080NT lethal: 13µM*; IL-1B inflam inh: -92*; TDP1 cell CPT: 8.2µM*; HT1080 IDH1KD tx: 21µM*; uPA surface inh: -7%

Results for COc1ccc(NC(=O)CN2C(=O)NC(C)(C3CC3)C2=O)cc1S(=O)(=O)N1CCCCC1 (configuration not stated) ?
TDP1 cell noCPT: 0%; HT1080NT lethal: -3%; IL-1B inflam inh: -2; TDP1 cell CPT: -2%; HT1080 IDH1KD tx: -4%; uPA surface inh: 1%

Results for CN(c1ccccc1)S(=O)(=O)c1cccc(NC(=O)CCNC(=O)c2ccccc2)c1 ?
TDP1 cell noCPT: 16µM*; HT1080NT lethal: 4%; IL-1B inflam inh: 12; TDP1 cell CPT: 18µM*; HT1080 IDH1KD tx: 6%; uPA surface inh: -13%

How did O=C(CSc1nc2ccccc2o1)N/N=C/c1ccccc1 do in these assays?
TDP1 cell noCPT: -15%; HT1080NT lethal: 7%; IL-1B inflam inh: -14; TDP1 cell CPT: -20%; HT1080 IDH1KD tx: 2%; uPA surface inh: -11%

Results for COc1ccccc1/C=C/CN1CCCC(CO)(Cc2cccc(Cl)c2)C1 (configuration not stated) ?
TDP1 cell noCPT: 23µM*; HT1080NT lethal: 26µM*; IL-1B inflam inh: -70*; TDP1 cell CPT: inconclusive; HT1080 IDH1KD tx: 16µM*; uPA surface inh: 6%

Screening data as filed in PubChem.
